Source: paper PMC5540273 (PLoS ONE, 2017)

Legend:
Conditions in all cases: concentration: 1 μM, replicates: in singlicate; n = 1
CDK8 = test system: CDK8
CDK9 = test system: CDK9
CDKL1 = test system: CDKL1
CDKL2 = test system: CDKL2
CDKL3 = test system: CDKL3
CDKL5 = test system: CDKL5
CHEK1 = test system: CHEK1
CHEK2 = test system: CHEK2
CIT = test system: CIT
CLK1 = test system: CLK1
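Further: KINOMEscan kinase panel screen.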

SMILES | %Inh (CDK8) | %Inh (CDK9) | %Inh (CDKL1) | %Inh (CDKL2) | %Inh (CDKL3) | %Inh (CDKL5) | %Inh (CHEK1) | %Inh (CHEK2) | %Inh (CIT) | %Inh (CLK1)
Cl.NC(=O)c1cccc(Nc2nccc(Nc3ccc(Oc4c(Cl)cccc4Cl)c(Cl)c3)n2)c1 [GW659009] | 18% | 0% | 0% | 15% | 0% | 0% | 1% | 0% | 9% | 46%
Cl.Cl.NCC(C(=O)Nc1cc(Br)c(-c2ccnc3[nH]ccc23)s1)c1ccccc1 (stereo not shown) [GSK1269851] | 0% | 3% | 20% | 51% | 0% | 0% | 0% | 0% | 99% | 63%
CCc1ccc(-c2ccc3c(c2)-c2c(cnn2C)S(=O)(=O)N3C)cc1 | 0% | 0% | 0% | 0% | 20% | 0% | 0% | 0% | 8% | 22%
COc1cccc(-c2ccc3c(NC(=O)C4CC4)n[nH]c3n2)c1 [SB-710903] | 50% | 0% | 0% | 67% | 0% | 0% | 0% | 0% | 5% | 15%
COc1ccc(-c2coc3ccc(-c4nnc(SCc5ccc(OC)c(C(F)(F)F)c5)o4)cc23)cc1 | 20% | 1% | 11% | 0% | 0% | 1% | 0% | 18% | 0% | 26%
CN(c1ccc(NC(=O)Nc2cc(C(F)(F)F)ccc2F)cc1)c1ccnc(Nc2ccc(S(N)(=O)=O)cc2)n1 [GW809893] | 98.9% | 93.5% | 80% | 99.9% | 99.4% | 26% | 0% | 20% | 57% | 47%
O=C(Nc1cccc(-c2nn3ccccc3c2-c2ccnc(Nc3cccc(C(F)(F)F)c3)n2)c1)c1c(F)cccc1F [GSK292658] | 14% | 0% | 0% | 24% | 0% | 0% | 10% | 0% | 44% | 23%
Cc1cccc(NC(=O)Nc2ccc(Oc3ncnc4ccn(C)c34)cc2)c1 | 72% | 0% | 11% | 5% | 0% | 0% | 0% | 0% | 0% | 2%
O=C(Nc1n[nH]c2cc(-c3ccoc3)ccc12)C1CC1 [SB-738481] | 11% | 2% | 18% | 87% | 10% | 50% | 0% | 6% | 0% | 23%
Clc1ccc(-c2nn3ncccc3c2-c2ccnc(Nc3ccc4c(c3)OCCO4)n2)cc1 [GW829116] | 20% | 0% | 0% | 4% | 0% | 0% | 0% | 2% | 89% | 0%
O=C(O)C(F)(F)F.O=C(O)C(F)(F)F.O=c1[nH]ccc2nc(N[C@@H]3CCCNC3)nc(Nc3ccc(S(=O)(=O)N4CCOCC4)cc3)c12 [GSK2177277] | 0% | 17% | 64% | 45% | 0% | 42% | 100% | 74% | 76% | 76%
COc1cccc(NC(=O)NC2CCN(c3ccnc(Nc4cc(OC)c(OC)c(OC)c4)n3)C2)c1 (stereo not shown) [GSK1379763] | 39% | 10% | 0% | 52% | 0% | 0% | 0% | 54% | 23% | 12%
COc1ccc(Nc2nccc(N3CCC(NC(=O)Nc4cccc(OC)c4)C3)n2)cc1 (stereo not shown) [GSK1379742] | 72% | 0% | 0% | 49% | 0% | 0% | 0% | 0% | 14% | 26%
Nc1ncc(-c2cccnc2)c2scc(-c3ccc4c(c3)CCN4C(=O)Cc3ccccc3)c12 [GSK683281] | 36% | 0% | 26% | 29% | 0% | 7% | 18% | 0% | 49% | 36%
CCn1c(-c2nonc2N)nc2c(C#CC(C)(C)O)nc(OC[C@H](N)c3ccccc3)cc21 [GSK943949] | 4% | 0% | 0% | 0% | 0% | 12% | 0% | 0% | 61% | 24%
CC(C)c1nc(-c2cccc(NS(=O)(=O)c3c(F)cccc3F)c2F)c(-c2ccnc(Nc3ccc(N4CCOCC4)nc3)n2)s1 [GSK2008607] | 14% | 93% | 54% | 99.3% | 4% | 90.2% | 0% | 60% | 95.1% | 0%
